The text below walks through data of PubChem BioAssay (NCATS).

Results filed as inconclusive are left out. Calls of active or inactive are those of the source. The call rests on the fitted dose curve; in most records, active means well fitted cell-killing curve with a large enough effect; inconclusive means small, poorly fitted or top-dose-only effect; inactive means no such curve, though single readings can be large or run the other way.
On the % scale 0 is the no-effect control and ±100 the full control effect; potency means the concentration at half of the fitted maximal effect.

The experiment can be described thus: qHTS of pediatric cancer cell lines to identify multiple opportunities for drug repurposing: Primary screen for A673 cells (AID 1347092). Further: nearly all actives have a fitted effect of over 45% in size. The note with it: A673 Ewing sarcoma viability, CellTiter-Glo ATP luminescence, 48 h; series mostly up to 46 µM; activity change, negative = cytotoxic: at the top concentration. The text has this:
Drug repurposing or repositioning has been offered as a strategy for drug development in oncology programs. This approach has special potential for childhood cancers and other rare or orphan diseases, where the expected return on new drug development has been a disincentive to pharmaceuticals. […] In this project we exploit the poly-pharmacology of drugs to discover new indications via phenotypic screening of a panel of 19 well-characterized cell lines derived from solid tumors seen in children and adolescents. The goal is to identify approved drugs with previously unrecognized anticancer properties that has the potential to reveal new mechanisms and biological processes involved in carcinogenesis or drug resistance. We employed a titration-based paradigm (quantitative high-throughput screening or qHTS), where all compounds were tested at multiple concentrations for their effect on cell viability. Concentration-response curves (CRCs) were derived directly from the primary screen, and both potency and efficacy values were used to identify compounds with robust bioactivity profiles. We screened the NIH Chemical Genomics Center (NCGC) Pharmaceutical Collection (NPC) and Mechanism Interrogation Plate (MIPE) small molecule collections of approved and investigational compounds against these cell lines; and measured metabolically active cells after 48 hours of compound treatment as a proxy for cell viability. […] Assay Submitter: Nathalia J. Martinez, National Center for Advancing Translational Sciences, National Institutes of Health, Rockville, MD, USA; email: natalia.martinez@nih.gov. Shen, M et al. Quantitative high-throughput phenotypic screening of pediatric cancer cell lines identifies multiple opportunities for drug repurposing. Oncotarget 2017 Dec 19;9(4):4758-4772. PMID 29435139.
The cells were obtained from University of North Carolina (UNC), Pediatric Preclinical Testing Program (PPT), and Coriell Institute (CI). qHTS cell viability assay: Cells were assayed in growth media at a density of 500-1,000 cells/well. Five microliters of cells were dispensed into 1,536-well, white, solid-bottom, TC-treated plates (Greiner Bio One) using a multidrop dispenser and incubated at 37 degrees C, 5% CO2, under a humidified atmosphere for 5 hours. Twenty-three nanoliters of compounds and controls (neutral control DMSO or positive control bortezomib at final concentration of 2.3 uM) were subsequently transferred by Kalypsys pintool. For primary screens, the MIPE collection was tested at 11-point dilutions (final concentrations range from 0.78 nM to 46 µM) and the NPC collection at 8-point dilutions (final concentrations range from 0.59 nM to 46 µM). Compounds tested in follow-up screens were assayed at 11-point dilutions. Cells were incubated for 48 hours, followed by addition of 3 uL of CellTiter-Glo (Promega). After a 15min incubation at room temperature, samples were analyzed for luminescence intensity using a ViewLux High-throughput CCD imager equipped with clear filters.
(Quantitative high-throughput screening tests each substance at several concentrations.)
As for `CCOC(=O)C(=O)CCCCCCl`, the “activity change, negative = cytotoxic” value is 8.32% (inactive).

As to `CN1CCC(=C2c3ccccc3CCc3cccnc32)CC1`, the “activity change, negative = cytotoxic” value was -2.28% (inactive).

Turning to `O=C1CC2(CCCC2)CC(=O)N1`, the “activity change, negative = cytotoxic” value is -3.96% (inactive).

Consider `CNC(=O)c1c(I)c(NC(C)=O)c(I)c(C(=O)O)c1I`, for which the “activity change, negative = cytotoxic” value is 8.39% (inactive).

Regarding `CC(C)(C)c1cc(C=O)cc(C(C)(C)C)c1O`, the “activity change, negative = cytotoxic” value was -7.62% (inactive).

On to `COC(=O)/C=C(/C)N`, for which the “activity change, negative = cytotoxic” value is 5.21% (inactive).

Take `CC1(C)S[C@@H]2[C@H](NC(=O)C(c3ccccc3)S(=O)(=O)O)C(=O)N2[C@H]1C(=O)O` (stereo not given in full): the “activity change, negative = cytotoxic” value is -1.09% (inactive).

With `O=[N+]([O-])c1cncn1CCN1CCOCC1`, the “activity change, negative = cytotoxic” value is 13.3% (inactive).

Consider `CCOC(=O)[C@H](CCc1ccccc1)N[C@@H](C)C(=O)N(CC(=O)O)C1Cc2ccccc2C1`, for which the “activity change, negative = cytotoxic” value was -0.663% (inactive).

In the case of `CCC(=O)Oc1ccc2c(c1)CC[C@@H]1[C@@H]2CC[C@@]2(C)[C@H]1C[C@@H](OC(=O)CC)[C@@H]2OC(=O)CC`, the “activity change, negative = cytotoxic” value is 2.82% (inactive).

With `CC(=O)[C@H]1CC[C@H]2[C@@H]3C=CC4=CC(=O)CC[C@@]4(C)[C@@H]3CC[C@]12C`, the “activity change, negative = cytotoxic” value was -21.8% (inactive).

Take `CC(C)(C)C(=O)OCOC(=O)C1N2C(=O)CC2S(=O)(=O)C1(C)C` (stereo not given): the “activity change, negative = cytotoxic” value was -7.64% (inactive).

As to `CC(COc1ccccc1)NN` (stereo not given), the “activity change, negative = cytotoxic” value was -2.81% (inactive).

`CCCc1ccc(OCC(=O)N2CCN(C(=O)COc3ccc(CCC)cc3OC)CC2)c(OC)c1`: the “activity change, negative = cytotoxic” value is -6.77% (inactive).

Consider `Cc1oc(=O)oc1COC(=O)[C@@H]1N2C(=O)[C@@H](NC(=O)[C@H](N)c3ccccc3)[C@H]2SC1(C)C`, for which the “activity change, negative = cytotoxic” value was -2.35% (inactive).

In the case of `CCCCCCCCCCCCCCCC[N+](C)(C)Cc1ccccc1`, the Potency is 13.3 µM (active).

Take `Clc1ccc2c(c1)Nc1ccccc1S2`: the “activity change, negative = cytotoxic” value is 8.07% (inactive).

Consider `CC(CCc1ccc2c(c1)OCO2)NN` (stereo not given), for which the “activity change, negative = cytotoxic” value was 8.39% (inactive).

Turning to `CN1[C@@H]2CC[C@H]1CC(NC(=O)n1c(=O)[nH]c3ccccc31)C2` (stereo not given in full), the “activity change, negative = cytotoxic” value is 5.95% (inactive).

Regarding `CN1C(=O)CC(C)(c2ccccc2)C1=O` (stereo not given), the “activity change, negative = cytotoxic” value is -22.4% (inactive).

In the case of `COc1cc(C(=O)OC(COCCC(C)C)CN2CCOCC2)cc(OC)c1OC` (stereo not given), the “activity change, negative = cytotoxic” value is 5.49% (inactive).

With `CCc1cc2cc(OC)c(OC)cc2c(Cc2ccccc2)n1`, the “activity change, negative = cytotoxic” value was -15.1% (inactive).

Consider `O=C(O)c1ccccc1S`, for which the “activity change, negative = cytotoxic” value was 6.5% (inactive).

For `CCOC(=O)c1cc(=O)c2c(OCC(COc3cccc4oc(C(=O)OCC)cc(=O)c34)OC(=O)[C@@H](N)CCCCN)cccc2o1`, the “activity change, negative = cytotoxic” value is -20.8% (inactive).

For the molecule `CN1C(=O)c2ccccc2C1=O`, the “activity change, negative = cytotoxic” value is 14.3% [at 92.7 µM] (inactive).

In the case of `OC1(c2ccc(Cl)cc2)CCNCC1`, the “activity change, negative = cytotoxic” value is -8% (inactive).

Consider `CCOCCn1c(C2CCN(CCc3ccc(C(C)(C)C(=O)O)cc3)CC2)nc2ccccc21`, for which the “activity change, negative = cytotoxic” value was -4.62% (inactive).

On to `CC(C)C[C@@H]1[C@H](c2ccccc2)OC(=O)N1CCCN1CCCCCC1`, for which the “activity change, negative = cytotoxic” value is -5.61% (inactive).

As to `CCCCCCCCCCCCCCCCCCN(C)C`, the “activity change, negative = cytotoxic” value was 0.666% (inactive).

Turning to `CC(C)(C)c1ccc(C(=O)CCCCl)cc1`, the “activity change, negative = cytotoxic” value was -15.2% (inactive).

Regarding `CC(=O)O[C@@H]1CC2C3CCc4cc(OC(=O)c5ccccc5)ccc4C3CCC2(C)[C@H]1OC(C)=O` (stereo not given in full), the “activity change, negative = cytotoxic” value was -23.8% (inactive).

Turning to `O=C(COCCOCCOCC(=O)Nc1c(I)cc(I)c(C(=O)O)c1I)Nc1c(I)cc(I)c(C(=O)O)c1I`, the “activity change, negative = cytotoxic” value is 17.1% (inactive).

On to `Nc1ccc([N+](=O)[O-])c(C(F)(F)F)c1`, for which the “activity change, negative = cytotoxic” value was 2.44% (inactive).

On to `CCOc1ccc(NS(=O)(=O)c2ccc(N)cc2)nn1`, for which the “activity change, negative = cytotoxic” value was 13.5% (inactive).

On to `CC(=O)N(CC(O)CO)c1c(I)c(C(=O)NCCO)c(I)c(C(=O)NCC(O)CO)c1I` (stereo not given), for which the “activity change, negative = cytotoxic” value is 4.33% (inactive).

For `C[C@H]1C[C@H](O)c2ccsc2S1(=O)=O`, the “activity change, negative = cytotoxic” value was -1.5% (inactive).

`CCOc1ncc(F)c(=O)[nH]1`: the “activity change, negative = cytotoxic” value was 6.03% (inactive).

Consider `Cc1cccc(C)c1NC(=O)c1cc(S(N)(=O)=O)c(Cl)cc1O`, for which the “activity change, negative = cytotoxic” value is 8.43% (inactive).

`CCCCCC[C@@H](CCC)C(=O)O`: the “activity change, negative = cytotoxic” value was 1.4% (inactive).

As to `Cc1cccc(C)c1NC(=O)c1ccc(N)cc1`, the “activity change, negative = cytotoxic” value was -4.22% (inactive).
